# From PubChem BioAssay AID1851 (National Center for Advancing Translational Sciences (NCATS), 2009)
# Several values for one entry are separate records, joined by “and”; a condition that tells them apart may be missing. Identical values can stand only once. Screen size: about 16,000 compounds; about 5,800 (36%) were called active. Another 23% or so got no clear call; they are omitted. Calls come from the whole dose curve; as a rule, active = well fitted curve in the direction sought with a large enough effect; inconclusive = small, poorly fitted or top-dose-only effect, or effect the other way; inactive = no such curve, though single readings can be large or run the other way. This is one part of the list. The source holds several records for some structures; these can differ, active in one and inactive in another.
# Molecular target: Cytochrome P450 2C19 (Homo sapiens) (UniProt P33261)
# Assay: Cytochrome panel assay with activity outcomes
# Conditions: recombinant CYP, pro-luciferin dealkylation, luminescence, p450-cyp2c19; series mostly up to 57.1 µM
# % is set by controls: 0 for no effect and ±100 for the full control effect.
# Cytochrome P450 2C19 (Homo sapiens), sequence (P33261 whole entry, looked up): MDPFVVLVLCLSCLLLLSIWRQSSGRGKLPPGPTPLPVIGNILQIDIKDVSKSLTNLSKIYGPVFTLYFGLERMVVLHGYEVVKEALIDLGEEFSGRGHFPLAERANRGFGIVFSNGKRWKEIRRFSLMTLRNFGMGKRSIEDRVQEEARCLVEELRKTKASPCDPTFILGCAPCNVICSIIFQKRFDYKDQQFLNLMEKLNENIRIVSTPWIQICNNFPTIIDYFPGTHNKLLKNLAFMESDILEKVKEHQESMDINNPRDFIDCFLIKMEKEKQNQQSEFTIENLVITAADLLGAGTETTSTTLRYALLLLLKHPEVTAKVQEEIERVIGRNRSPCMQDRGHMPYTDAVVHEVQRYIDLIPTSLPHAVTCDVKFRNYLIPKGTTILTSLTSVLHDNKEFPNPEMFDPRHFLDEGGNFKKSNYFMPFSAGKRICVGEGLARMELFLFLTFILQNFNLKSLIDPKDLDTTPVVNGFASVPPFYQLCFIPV
Compound,AC50,"activity, negative = inhibition"
Cc1ccc(-n2ncc3c(=O)n(CC(=O)NCC4CCCO4)cnc32)cc1 (stereo not drawn),inactive,–
Cc1cc(NC(=O)NC(=O)c2ccc(F)cc2F)n[nH]1,11.2 µM (active),–
Cc1ccccc1NC(=O)CN1CCC(n2nnc3ccccc32)CC1,17.8 µM (active),–
CCOC(=O)c1c(C)[nH]c(C)c1C(=O)COC(=O)c1cccc(S(=O)(=O)N(CC)CC)c1,0.447 µM (active),–
COc1ccc2[nH]cc(CCNc3ncncc3-c3c(C)noc3C)c2c1,3.16 µM (active),–
Cc1cc(=O)oc(C)c1C(=O)N1CCCCC1,4.47 µM (active),–
O=C(c1cccc(F)c1)N1CCC[C@@]2(CCN(Cc3nccs3)C2)C1,2.51 µM (active),–
CCCCN1CCC(CCC(=O)c2cc(Cl)c(N)cc2OC)CC1,inactive,–
OCCN1CCOCCOCCN(CCO)CCN(CCO)CC1,inactive,–
O=C(c1ccccc1)c1nn(-c2ccccc2)c(=O)cc1C(F)(F)F,1.58 µM (active),–
N[C@@H](Cc1ccc(O)c(O)c1)C(=O)O,inactive,–
Nc1ccc(S(=O)(=O)c2ccc(NC(=O)c3cccnc3)cc2)cc1,–,3.12% [at 11.4 µM] (inactive)
COc1cccc(Nc2ncc3nc(-c4cccs4)c(=O)n(Cc4cccs4)c3n2)c1,inactive,–
CCc1cc2c(nc1CC)CCN(CC/C(C)=N/O[C@@H](C)c1cc(-c3c(C)cc(C)cc3C)no1)C2,–,-42.9% [at 11.4 µM] (inactive)
CCOc1cc(/C=C2\C(=O)N(Cc3ccc(C)cc3)C(C)=C2C(=O)OC)ccc1O,3.98 µM (active),–
O=C(N/N=C/c1ccc(O)cc1)c1ccc(COc2cc(Cl)ccc2Cl)o1,4.47 µM (active),–
CN(C)c1cc[n+](CC(=O)Nc2cc(C(F)(F)F)ccc2Cl)cc1,inactive,–
COCCCNC(=O)/C=C/c1ccc(Cl)cc1,inactive,–
COc1cc(OC)c(C2C(C(=O)Nc3ccc(C)cc3C)=C(C)Nc3ncnn32)cc1OC (stereo not drawn),inactive,–
O=C(c1ccc(F)cc1)C1CCN(CCn2c(=S)[nH]c3ccccc3c2=O)CC1,inactive,–
O=C(O)c1ccccc1C(=O)Nc1ccc(S(=O)(=O)Nc2nccs2)cc1,inactive,–
CCCCN1C(=O)CC(Sc2ccccc2C(=O)O)C1=O (stereo not drawn),inactive,–
CCOc1cc2[nH]c(=O)n(CCCC(=O)NCc3ccc(OC)cc3)c(=O)c2cc1OCC,inactive,–
O=[N+]([O-])c1ccccc1N=Nc1c(O)[nH]c2ccc(S(=O)(=O)O)cc12,–,-23.2% [at 11.4 µM] (inactive)
O=C(NCc1ccccc1)C(c1cccs1)N(Cc1cccs1)C(=O)c1cnccn1 (stereo not drawn),3.55 µM (active),–

Compound,AC50,"activity, negative = inhibition"
CN1CCN(CCCN2c3ccccc3Sc3ccc(S(=O)(=O)N(C)C)cc32)CC1,inactive,–
O=C(O)[C@@H](O)[C@@H](O)[C@@H](O[C@H]1O[C@@H](CO)[C@@H](O)[C@@H](O)[C@@H]1O)[C@@H](O)CO,inactive,–
O=[N+]([O-])c1ccccc1N/N=C/c1c[nH]c2ccccc12,10 µM (active),–
Cc1cccc(Oc2coc3cc(OC(=O)c4cccs4)ccc3c2=O)c1,3.98 µM (active),–
c1ccc2c(CSCCc3ccncc3)cccc2c1,0.0794 µM (active),–
Cc1ccc(NC(=O)C2C3CCCC2C3c2ccccc2)cc1C (stereo not drawn),inactive,–
COc1ccc(COC(=O)N/N=C2/C[C@@H](O)[C@@H](O)[C@@H]3[C@@H]4C(=O)N(c5cccc(Oc6ccccc6)c5)C(=O)[C@H]4CC[C@@H]23)cc1,–,20.4% [at 11.4 µM] (inactive)
CN(C)C(=O)c1ccc(-c2nc(NC3CCNCC3)c3ccccc3n2)cc1,inactive,–
Cc1ccc(C)c(OCCCC(C)(C)C(=O)O)c1,–,-33.3% [at 25.6 µM] (inactive)
COC(=O)c1scc(C)c1NC(=O)Cc1ccccc1,15.8 µM (active),–
C#C[C@]1(O)CC[C@@H]2[C@H]3CCC4=CCCC[C@@H]4[C@@H]3CC[C@@]21C,3.98 µM (active),–
COc1ccc(OC)c2[nH]c(=O)c(CCNC(=O)COc3ccccc3)cc12,14.1 µM (active),–
CCCC[C@@H]1C[C@H]1C(NC(=O)c1ccco1)c1ccc(-c2ccccc2)cc1 (stereo partly drawn),25.1 µM (active),–
CCOC(=O)c1cnc2cc(-c3ccc(C(C)(C)C)cc3)nn2c1N,0.562 µM (active),–
O=C(Nc1ccccc1)c1cc(-n2cnnc2)ccc1Cl,inactive,–
CN1CCc2c(cc(O)c(O)c2Cl)[C@H](c2cccc(Cl)c2)C1,inactive,–
O=c1c2ccc([N+](=O)[O-])c3cccc(c32)c2nc3ccccc3n12,inactive,–
O=C(CSc1nc2ccccc2c(=O)n1Cc1ccccc1)NCc1ccco1,0.708 µM (active),–
COc1ccc(C(=O)c2c[nH]c(C(=O)NCc3cccs3)c2)cc1,inactive,–
COc1ccc(/C=C/C(=O)NCc2cn(C)nc2C)cc1COc1ccc(Br)cc1,3.98 µM (active),–
CC(C)(CNC(=O)c1ccc([N+](=O)[O-])c(Cl)c1)CNC(=O)c1ccc([N+](=O)[O-])c(Cl)c1,2.24 µM (active),–
COC(=O)[C@@]1(Cc2ccc(OC)cc2)[C@H]2c3cc(C(=O)N4CCCC4)n(CCc4c[nH]c5ccc(O)cc45)c3C[C@H]2CN1C(=O)c1ccccc1,10 µM (active),–
Cc1cnc(CNc2ccnc(-c3ccoc3)n2)cn1,inactive,–
Cc1nc2cnc(N(C)C)nc2n(C)c1=O,inactive,–
N#Cc1cccc(-c2nc(Nc3ccncc3)c3ccccc3n2)c1,inactive,–

Compound,AC50,"activity, negative = inhibition"
O=C(c1ccncc1)N1CCC2(CCN(Cc3nccs3)CC2)CC1,inactive,–
Nc1nc(Nc2ccccc2)nc2c1ncn2[C@@H]1O[C@@H](CO)[C@H](O)[C@@H]1O,inactive,–
CCCN=C(N)NCCC[C@H](N)C(=O)O,2 µM (active),–
Cc1ccc(S(=O)(=O)Nc2ccc(=O)n(Cc3ccc(Cl)c(Cl)c3)c2)cc1,0.158 µM (active),–
FC(F)(F)c1ccccc1-c1nc(NCc2cccs2)c2ccccc2n1,7.94 µM (active),–
COc1cccc(-c2ccc3ncnc(N(C)Cc4ccco4)c3c2)c1,2 µM (active),–
O=C(Nc1ccccc1)OCc1cc(-c2ccc(Cl)cc2)on1,2 µM (active),–
CC(C)n1nnnc1-c1cc(Cl)cc(Cl)c1,7.94 µM (active),–
CC(C)C(=O)Nc1cc2c(cc1C(=O)c1ccccc1)OCCO2,inactive,–
COc1ccccc1N1CCN(CCCNc2cc(=O)n(C)c(=O)n2C)CC1,inactive and 7.94 µM (active),–
NC(=O)N[C@H]1NC(=O)NC1=O,inactive,–
CCN(CC)S(=O)(=O)c1cc(C(=O)OC)ccc1Cl,11.2 µM (active),–
CCC(C)NC(=O)c1c(C)cc(=O)oc1C (stereo not drawn),inactive,–
O=C(Nc1ccc(Cl)cc1)NC1CCCCC1,8.91 µM (active),–
COc1ccccc1NC(=O)CN1CCN(c2ccccc2F)CC1,2.51 µM (active),–
Nc1nc(Cl)nc2c1ncn2[C@@H]1O[C@@H](CO)[C@@H](O)[C@H]1O,inactive,–
CC(C)NC(=O)N1CC[C@@]2(CCCN(C(=O)c3cc(C(F)(F)F)cc(C(F)(F)F)c3)C2)C1,inactive,–
CC12CCC(C(=O)O)(C/C1=N\O)C2(C)C (stereo not drawn),inactive,–
Cc1cccc(C)c1OC[C@H](C)N,inactive,–
COCCNc1nc(-c2ccccc2CN(C)C)nc2ccccc12,inactive,–
C=C[C@@]1(C)CC(=O)[C@@]2(O)[C@@]3(C)[C@H](O)CCC(C)(C)[C@@H]3[C@H](O)[C@H](OC(C)=O)[C@]2(C)O1,inactive,–
NC(=O)CCCC1=NS(=O)(=O)c2ccccc2N1,inactive,–
O=C(Nc1cnc2ccccc2c1)c1cccc(-n2cnnn2)c1,inactive,–
COc1ccc2[nH]cc(CCNc3ccnc(-c4c(C)noc4C)n3)c2c1,1.58 µM (active),–
Oc1ccc(Cn2c(-c3ccc(O)cc3)nc3ccccc32)cc1,–,87.1% [at 11.4 µM] (inactive)

Compound,AC50,"activity, negative = inhibition"
COc1cccc(Nc2ncc3nc(-c4cn(C)c5ccccc45)c(=O)n(CCC#N)c3n2)c1,inactive,–
CC(C)NC(=O)N1CCCC2(CCN(C(=O)c3cc(C(F)(F)F)cc(C(F)(F)F)c3)CC2)C1,inactive,–
CC(NC(=O)c1ccccc1)c1nc2ccccc2n1Cc1ccccc1F (stereo not drawn),8.91 µM (active),–
C=CCNC(=O)/C(=C\c1ccc2c(c1)OCO2)NC(=O)c1ccc(Br)cc1,8.91 µM (active),–
COc1ccc(CC(=O)NCCN2CCCC2)cc1,inactive,–
Cc1cc(C(=O)N[C@H](c2ccccc2)[C@@]2(C)C[C@@H]2[C@@H](C)C(=O)Nc2ccc3ccccc3c2)n(C)n1,15.8 µM (active),–
COC(=O)[C@@H]1CC[C@H](C)[C@@H](c2ccc(C)cc2)N1C(=O)c1ccc(/C=N\O[C@@H](C)c2cn([C@H]3COC[C@H]3O)nn2)cc1,–,-29.4% [at 11.4 µM] (inactive)
CCOc1nc(NCCc2ccc(OC)c(OC)c2)nc(NC(C)(C)CO)n1,6.31 µM (active),–
COc1cccc(N2C(=O)C(CC(=O)Nc3ccccc3)N(C3CCCCC3)C2=O)c1 (stereo not drawn),4.47 µM (active),–
CCc1ccc(OCC(=O)Nc2ccc(-c3nc4ccccc4o3)c(O)c2)cc1,inactive,–
CCCCN=c1sc(C(=O)OC)cc(=O)n1CCCC,2.24 µM (active),–
CCC(CC)c1nnc(NC(=O)c2cccc(S(=O)(=O)N3CCc4ccccc43)c2)s1,7.94 µM (active),–
CCCN(CCC)CCCNC(=O)c1ccc2c(c1)N(CC)C(=O)c1ccccc1S2=O (stereo not drawn),inactive,–
OC[C@@H](O)CN1CCN(c2ccccc2)CC1,–,39.7% [at 25.6 µM] (inactive)
CCOC(=O)CC1NC(=O)c2ccccc21 (stereo not drawn),inactive,–
O=C1NC(c2ccccc2)=NC1(NS(=O)(=O)c1ccccc1)C(F)(F)F (stereo not drawn),inactive,–
C=CCOc1ccc(CNC(C)(C)CO)cc1OC,inactive,–
CN(C)c1ccc(-c2cc(NCc3ccccc3)ncn2)cc1,inactive,–
CCC(C)C(NC(=O)OCc1ccccc1)C(=O)OCN1C(=O)c2ccccc2C1=O (stereo not drawn),3.16 µM (active),–
N[C@H](C(=O)O)[C@@H]1C[C@@H]1C(=O)O,inactive,–
COc1cccc(-c2nccc(-n3ccnc3)n2)c1,2.51 µM (active),–
CNC(=O)[C@H](C)[C@H]1C[C@]1(C)[C@H](NC(=O)OCc1ccccc1)c1ccccc1,1 µM (active),–
O=C(Nc1nnc(-c2ccc(Cl)cc2)o1)Nc1ccccc1Cl,inactive,–
